{"source": "the supplement of paper PMC11634586", "note": "Where a name gives a salt, the structure may show the parent alone. Unmarked numbers belong to inactive results.", "data": [{"tested_on": "NCI-H1688", "assay": "inhibition of cell viability relative to untreated control (fraction); higher = stronger growth inhibition, active = 0.5 or more", "conditions": "30 µM; 24 h", "method": "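Natural product library (TargetMol, 640 compounds) screened on NCI-H1688 SCLC cells at 30 µM for 24 h; viability by CCK-8 absorbance at 450 nm, normalised to untreated control and expressed as inhibition rate (fraction). Compounds with >50% reduction in viability were selected as hits.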", "values": [{"smiles": "C=C[C@H]1CN2CC[C@H]1C[C@@H]2[C@@H](O)c1ccnc2ccc(OC)cc12", "note": "[Quinidine hydrochloride]", "inhibition of cell viability": -0.217}, {"smiles": "C=C1CC23CCC4C(C)(C(=O)OC5OC(CO)C(O)C(O)C5O)CCCC4(C)C2CCC1(OC1OC(CO)C(O)C(OC2OC(CO)C(O)C(O)C2O)C1OC1OC(C)C(O)C(O)C1O)C3", "note": "(stereo not given) [Dulcoside B]", "inhibition of cell viability": 0.0729}, {"smiles": "O=C1c2cccc(O)c2C(=O)c2c(O)cc(CO)cc21", "note": "[Aloe-emodin]", "inhibition of cell viability": 0.373}, {"smiles": "CC[C@H]1OC(=O)[C@H](C)[C@@H](O[C@H]2C[C@@](C)(OC)[C@@H](O)[C@H](C)O2)[C@H](C)[C@@H](O[C@@H]2O[C@H](C)C[C@H](N(C)C)[C@H]2O)[C@](C)(O)C[C@@H](C)[C@@H]2N[C@@H](COCCOC)O[C@H]([C@H]2C)[C@]1(C)O", "note": "[Dirithromycin]", "inhibition of cell viability": 0.0389}, {"smiles": "CN(C)[C@@H]1C(O)=C(C(N)=O)C(=O)[C@@]2(O)C(O)=C3C(=O)c4c(O)cccc4[C@@](C)(O)[C@H]3C[C@@H]12", "note": "[Tetracycline hydrochloride]", "inhibition of cell viability": 0.293}, {"smiles": "OC[C@H]1O[C@H](OC[C@H]2O[C@H](OC[C@H]3O[C@H](O[C@]4(CO)O[C@H](CO)[C@@H](O)[C@@H]4O)[C@H](O)[C@@H](O)[C@@H]3O)[C@H](O)[C@@H](O)[C@H]2O)[C@H](O)[C@@H](O)[C@H]1O", "note": "[D-Stachyose tetrahydrate]", "inhibition of cell viability": -0.0317}, {"smiles": "O=C(O)C1=C[C@@H](O)[C@@H](O)[C@H](O)C1", "note": "[Shikimic Acid]", "inhibition of cell viability": 0.0707}, {"smiles": "CC1(C)[C@@H](O)CC[C@]2(C)[C@H]3C(=O)C=C4[C@@H]5C[C@@](C)(C(=O)O)CC[C@]5(C)CC[C@@]4(C)[C@]3(C)CC[C@@H]12", "note": "[Enoxolone]", "inhibition of cell viability": -0.0418}, {"smiles": "C[C@H]1[C@H](C)CC[C@]2(C(=O)O)CC[C@]3(C)C(=CC[C@@H]4[C@@]5(C)C[C@@H](O)[C@H](O)[C@@](C)(CO)[C@@H]5CC[C@]43C)[C@H]12", "note": "[Asiatic acid]", "inhibition of cell viability": 0.00351}, {"smiles": "CC(C)=CCC/C(C)=C/CC/C(C)=C/CC/C(C)=C/CC/C(C)=C/CC/C(C)=C/CC/C(C)=C/CC/C(C)=C/CC/C(C)=C/CO", "note": "[Solanesol]", "inhibition of cell viability": 0.301}, {"smiles": "COc1cc(/C=C/c2ccc(O)cc2)cc(OC)c1", "note": "[Pterostilbene]", "inhibition of cell viability": 0.252}, {"smiles": "O=C(O)CCCC[C@@H]1SC[C@@H]2NC(=O)N[C@@H]21", "note": "[D-Biotin]", "inhibition of cell viability": -0.0414}, {"smiles": "CC(=O)OCC(=O)[C@@]1(O)CC[C@H]2[C@@H]3CCC4=CC(=O)CC[C@]4(C)[C@H]3C(=O)C[C@@]21C", "note": "[Cortisone acetate]", "inhibition of cell viability": -0.148}, {"smiles": "COc1ccc2cc1Oc1ccc(cc1)C[C@H]1c3cc(c(OC)cc3CCN1C)Oc1c(OC)c(OC)cc3c1[C@H](C2)N(C)CC3", "note": "[Tetrandrine]", "inhibition of cell viability": "1.01 (active)"}, {"smiles": "O[C@H]1[C@H](O)[C@@H](O)[C@H](O)[C@@H](O)[C@H]1O", "note": "[Inositol]", "inhibition of cell viability": -0.137}, {"smiles": "O=c1c(O)c(-c2ccc(O)cc2)oc2cc(O)cc(O)c12", "note": "[Kaempferol]", "inhibition of cell viability": -0.00334}, {"smiles": "C[C@H]1[C@H](C)CC[C@]2(C(=O)O[C@@H]3O[C@H](CO[C@@H]4O[C@H](CO)[C@@H](O[C@@H]5O[C@@H](C)[C@H](O)[C@@H](O)[C@H]5O)[C@H](O)[C@H]4O)[C@@H](O)[C@H](O)[C@H]3O)CC[C@]3(C)C(=CC[C@@H]4[C@@]5(C)C[C@@H](O)[C@H](O)[C@@](C)(CO)[C@@H]5[C@H](O)C[C@]43C)[C@H]12", "note": "[Madecassoside]", "inhibition of cell viability": "0.808 (active)"}, {"smiles": "C=C1CC[C@@H]2[C@](C)(CO)[C@H](O)CC[C@@]2(C)[C@H]1C/C=C1\\C=COC1=O", "note": "[Dehydroandrographolide]", "inhibition of cell viability": 0.14}, {"smiles": "C[C@H]1[C@H](C)CC[C@]2(C(=O)O)CC[C@]3(C)C(=CC[C@@H]4[C@@]5(C)CC[C@H](O)C(C)(C)[C@@H]5CC[C@]43C)[C@H]12", "note": "[Ursolic acid]", "inhibition of cell viability": "1.01 (active)"}, {"smiles": "CCc1c2c(nc3ccc(OC(=O)N4CCC(N5CCCCC5)CC4)cc13)-c1cc3c(c(=O)n1C2)COC(=O)[C@]3(O)CC", "note": "[Irinotecan]", "inhibition of cell viability": "0.684 (active)"}, {"smiles": "O=c1ccc2cc(O)c(O)cc2o1", "note": "[Esculetin]", "inhibition of cell viability": "0.643 (active)"}, {"smiles": "C[C@]12CCC(=O)C=C1CC[C@@H]1[C@@H]2CC[C@@]2(C)[C@H]1CC[C@]2(O)C(=O)CO", "note": "[Cortodoxone]", "inhibition of cell viability": -0.112}, {"smiles": "CC(C)C1=CC2=CC[C@@H]3[C@](C)(CCC[C@@]3(C)C(=O)O)[C@H]2CC1", "note": "[Abietic Acid]", "inhibition of cell viability": 0.0466}, {"smiles": "COc1cc(O)c2c(c1)C(=O)c1cc(C)cc(O)c1C2=O", "note": "[Rheochrysidin]", "inhibition of cell viability": 0.0809}, {"smiles": "C=CC1=C(C)/C(=C/c2[nH]c(Cc3[nH]c(/C=C4\\NC(=O)C(C)=C4C=C)c(C)c3CCC(=O)O)c(CCC(=O)O)c2C)NC1=O", "note": "[Bilirubin]", "inhibition of cell viability": 0.0432}, {"smiles": "O=C1c2c(O)cc(O)cc2OC(c2ccc(O)c(O)c2)C1O", "note": "(stereo not given) [Taxifolin (Dihydroquercetin)]", "inhibition of cell viability": 0.086}, {"smiles": "N[C@H]1C(O)O[C@H](CO)[C@@H](O)[C@@H]1O", "note": "(stereo not given in full) [Glucosamine sulfate]", "inhibition of cell viability": 0.381}, {"smiles": "C[C@@H]1CC[C@]2(C(=O)O[C@@H]3O[C@H](CO)[C@@H](O)[C@H](O)[C@H]3O)CC[C@]3(C)C(=CC[C@@H]4[C@@]5(C)CC[C@H](O)[C@@](C)(CO)[C@@H]5CC[C@]43C)[C@@H]2[C@]1(C)O", "note": "[Pedunculoside]", "inhibition of cell viability": 0.134}, {"smiles": "O=c1ccc2ccccc2o1", "note": "[Coumarin]", "inhibition of cell viability": -0.151}, {"smiles": "COc1ccc2cc1Oc1ccc(cc1)C[C@H]1c3c(cc4c(c3Oc3cc5c(cc3OC)CCN(C)[C@@H]5C2)OCO4)CCN1C", "note": "[Cepharanthine]", "inhibition of cell viability": "1.01 (active)"}, {"smiles": "O=C(O)/C=C/c1ccccc1", "note": "[Cinnamic acid]", "inhibition of cell viability": -0.0303}, {"smiles": "O=C(O)/C=C/CCCCCCCO", "note": "[10-Hydroxy-2-decenoic acid]", "inhibition of cell viability": 0.323}, {"smiles": "CC1=CC(=O)CC(C)(C)[C@@]1(O)/C=C/C(C)=C\\C(=O)O", "note": "[Abscisic acid]", "inhibition of cell viability": -0.139}, {"smiles": "Nc1ncnc2c1ncn2[C@@H]1O[C@H](COP(=O)(O)O)[C@@H](O)[C@H]1O", "note": "[Adenosine 5'-monophosphate]", "inhibition of cell viability": -0.0048}, {"smiles": "COc1cc(C2Oc3cc([C@H]4Oc5cc(O)cc(O)c5C(=O)[C@@H]4O)ccc3OC2CO)ccc1O", "note": "(stereo not given in full) [Silymarin]", "inhibition of cell viability": 0.221}, {"smiles": "C#C[C@]1(O)CC[C@H]2[C@@H]3CCc4cc(O)ccc4[C@H]3CC[C@@]21C", "note": "[Ethynyl estradiol]", "inhibition of cell viability": "0.639 (active)"}, {"smiles": "O=c1cc(-c2ccccc2)oc2ccccc12", "note": "[Flavone]", "inhibition of cell viability": 0.149}, {"smiles": "O=C(/C=C/C=C/c1ccc2c(c1)OCO2)N1CCCCC1", "note": "[Piperine]", "inhibition of cell viability": -0.249}, {"smiles": "NC(=O)CC[C@H](N)C(=O)O", "note": "[L-Glutamine]", "inhibition of cell viability": -0.0181}, {"smiles": "O=c1ccc2ccc(O)c(O)c2o1", "note": "[Daphnetin]", "inhibition of cell viability": -0.0337}]}]}
